Assay results taken from PubChem BioAssay (NCI).
The panel holds about 83,000 compounds, 20% with a hit somewhere; the sample as a whole holds those more often.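 Note: values are percent growth. 100 is the growth of untreated cells, values between 100 and 0 indicate rising inhibition; between -100 and 0 indicates cell death.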 Unmarked numbers belong to inactive results. Active and inactive are the calls of the source. Rule for the calls: active = growth percent below 10; inactive = the rest.

Test system: HL-60(TB) leukemia
Test: NCI-60 one-dose screen, 48 h (100 = growth as untreated, 0 = no growth, -100 = all killed)
Details: 10 µM unless noted

Structure (SMILES) | growth
CCOC(=O)N1C=CC2C=CC1C1C=CC=CC2N1C(=O)OCC (stereo not drawn) | 104%
CCOC(=O)/C(O)=C(\C=N\C(=S)Nc1ccc(Cl)c(Cl)c1)C(=O)OCC | 83.6%
COc1ccc(-n2c(C)cc(-c3ccccc3)c2C)cc1 | 23.2%
CCN(CC)CC(=O)Nc1c(C)cccc1C | 107%
COc1cc2c(c(OC)c1OC)CCC(c1cccc(C(=O)Nc3ccc(Br)cc3)c1)O2 (stereo not drawn) | 73.1%
COc1ccc(Cl)cc1NC(=O)C(Br)C(Br)C(=O)O (stereo not drawn) | 1.26% (active)
CC1(C)CC(=O)C2=C(C1)OC1=C(C(=O)CC(C)(C)C1)C2c1ccc(OCc2cn(-c3ccc(F)cc3F)nn2)cc1 | 42.2%
CC1OC(n2c3ccccc3c3c4c(c5c6ccccc6[nH]c5c32)C(=O)N(CCN[C@H]2CCC[C@@H]2N)C4=O)CC(O)C1O (stereo partly drawn) | 54.3%
O=C(C[n+]1cccc2ccccc21)c1ccc(O)c(O)c1 | -20% (active)
C#Cc1ccc(-n2c(/C=C/c3ccc(O)c(OC)c3)nc3ncccc3c2=O)cc1 | 84.7%
O=C(Nc1ccc(-n2cc(-c3ccncc3)c(-c3ccc(O)c(Cl)c3)n2)cc1)c1cc(Cl)cc(Cl)c1 | 28.1%
COC(=O)[C@@H]1CCCN1C(=O)[C@H]1CCCN1C(=O)[C@@H](Cc1c[nH]c2ccccc12)NC(=S)Nc1cc(C(F)(F)F)cc(C(F)(F)F)c1 | 12.2%
Cc1ccc(/C=C(\C#N)n2nnc3cc(F)c(F)cc32)cc1 | -1.91% (active)
